Reference: PubChem BioAssay AID588489 (Sanford-Burnham Center for Chemical Genomics, 2011)
The whole screen tested about 360,000 compounds, of which about 1,300 (0.36%) were called active. What follows is part of a selection rich in actives, with near analogues and random picks from the rest. Unmarked numbers belong to inactive results. No stated cut-off is given here; in the data, active means inhibition above about 35% (passing the limit was not always enough); inactive means the rest.

target: Polyadenylate-binding protein 1 (Homo sapiens) (UniProt P11940); assay: PAM2 peptide displacement from PABP1 MLLE – biochemical, fluorescence polarization, FITC-PAM2, GST-MLLE, primary screen (AID 588489); conditions: at 20 µM, hits give high values;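 further: plate controls were DMSO wells with GST-MLLE for no effect and wells lacking GST-MLLE protein for full effect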
Sequence (P11940 whole entry, looked up): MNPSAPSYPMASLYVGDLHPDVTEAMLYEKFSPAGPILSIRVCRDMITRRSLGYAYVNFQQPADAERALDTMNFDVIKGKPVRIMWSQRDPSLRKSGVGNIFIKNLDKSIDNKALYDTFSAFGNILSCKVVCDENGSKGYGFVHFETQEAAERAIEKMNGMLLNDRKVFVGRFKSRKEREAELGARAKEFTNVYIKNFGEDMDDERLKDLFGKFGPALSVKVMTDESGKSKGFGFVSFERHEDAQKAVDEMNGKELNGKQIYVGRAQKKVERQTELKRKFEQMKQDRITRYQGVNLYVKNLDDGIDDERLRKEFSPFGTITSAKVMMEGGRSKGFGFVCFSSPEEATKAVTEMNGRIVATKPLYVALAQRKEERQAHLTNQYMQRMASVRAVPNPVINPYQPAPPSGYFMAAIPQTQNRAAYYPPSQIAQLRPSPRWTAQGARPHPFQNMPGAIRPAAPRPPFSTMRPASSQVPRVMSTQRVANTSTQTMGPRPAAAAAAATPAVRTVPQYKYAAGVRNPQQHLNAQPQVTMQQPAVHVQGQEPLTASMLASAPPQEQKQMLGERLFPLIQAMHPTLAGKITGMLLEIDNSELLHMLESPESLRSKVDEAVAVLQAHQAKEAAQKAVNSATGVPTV

SMILES | inhibition
O=C(Nc1ccccc1)c1ccccc1Br | -11.2%
CCN1C(=O)[C@H]2[C@@H](c3ccc(-c4ccc(OC)cc4)cc3)N[C@@](Cc3ccccc3)(C(=O)OC)[C@H]2C1=O | -0.71%
CN(C)S(=O)(=O)c1cccc(NC(=O)COC(=O)C2(c3ccccc3F)CCCC2)c1 | 4.77%
COc1ccc(NS(=O)(=O)c2ccc(C)c(C(=O)NNC(=O)c3csc(N4CCOCC4)n3)c2)cc1 | -13.1%
O=S(=O)(NCc1ccccn1)c1ccc(Br)s1 | -6.68%
CCOC(=O)CN1C(=O)C(O)(CC(=O)c2ccccn2)c2ccccc21 (centres undefined) | 11.1%
Cc1cc([N+](=O)[O-])nn1CCCC(=O)Nc1cccnc1Cl | 2.45%
COc1ccc(/C=N/Nc2ncnc3sc4c(c23)CCCC4)cc1O | -12.9%
COc1cccc(NC(=O)CN(C)C(=O)CSC(=S)N2CCCC2)c1 | 40.8% (active)
C=CCn1c(SCC(=O)NCc2ccccc2)nnc1-c1cc(Br)ccc1O | -75.9%
CCc1c(Nc2ccccc2C)nc(N)[nH]c1=O | -2.64%
CSCCC(NC(=O)C1CCC(C)CC1)C(=O)NCc1ccco1 (centres undefined) | -8.36%
CCC(=O)NNc1cc(=O)c2c(=O)n(C)c(=O)n(C)c2[nH]1 | -6.2%
O=C(Nc1cc(S(=O)(=O)Nc2ccc(Cl)cc2)ccc1O)c1ccc(F)cc1F | -7.73%
CC(C)=CCN1CCN(Cc2cc3ccccc3[nH]2)CC1CCO (centres undefined) | -5.44%
Cc1cccc(-n2nc3c(c2NC(=O)c2cc4ccccc4o2)CS(=O)(=O)C3)c1 | 2.88%
Cc1cccc(NC(=O)CSc2nc3c(c(=O)[nH]2)CCCC3)c1C | -11.1%
COc1cccc(NC(=O)CN(C)C(=O)Cc2ccc(Cl)cc2Cl)c1 | -1.03%
CCOC(=O)c1c(C)[nH]c(C2=NNC(=NC(C)COC)SC2)c1C (centres undefined) | -90.6%
CC(=O)Nc1ccc(S(=O)(=O)N2CCN(c3ccc([N+](=O)[O-])c(NCCN4CCOCC4)c3)CC2)cc1 | -9.63%

SMILES | inhibition
Cc1nn(C)c(Oc2ccc(Cl)cc2)c1C=O | -2.27%
CC(=O)NC(CC(=O)Nc1cccc(S(=O)(=O)N2CCCC2)c1)c1ccccc1 (centres undefined) | -16.4%
NC(=S)c1ccc(C(N)=S)o1 | 37.7% (active)
COc1cc(C(=S)N2CCOCC2)ccc1O | 38.4% (active)
O=C1CCC(=O)N(c2ccccc2)N1 | 3.9%
Cc1ccc(C(=O)N/N=C\c2cc(Br)c(Br)o2)cn1 | 69.9% (active)
COC(=O)c1ccccc1N=NNc1ccc([N+](=O)[O-])cc1 | 18.6%
COc1cc(NC(=O)Nc2ccc(C)cc2)cc([N+](=O)[O-])c1 | -3.48%
COC(=O)C1=CN(c2ccc(F)c(F)c2)C=C(C(=O)OC)C1c1ccc([N+](=O)[O-])cc1 | 9.34%
Cc1nc(N2CCCC2C(=O)O)c2oc3ccccc3c2n1 (centres undefined) | 2.41%
Cc1cc(NC(=O)c2cc3ccccc3o2)no1 | 16%
CC1(C(=O)NS(=O)(=O)Cc2cccc(Cl)c2)CCN1C(=O)Cc1ccccc1 (centres undefined) | -3.36%
CCN(CC)C(=O)COc1coc(CN2CCN(Cc3ccccc3)CC2)cc1=O | 9.67%
C=CCC(NCCCO)c1cccc(OC)c1OC (centres undefined) | 9.54%
O=C(Cc1ccc(F)cc1)N1CCN=C1SCc1cccc([N+](=O)[O-])c1 | -6.14%
Cn1nnc(NC(=S)NC(=O)c2ccccc2)n1 | 26.2%
Fc1ccccc1CNC(=S)Nc1ccc(Cl)cc1 | -18.2%
Cc1cc2cc(CNC(=O)c3ccc(S(=O)(=O)N4CCOCC4)cc3)ccc2[nH]1 | 45.1% (active)
CCOCc1nnc(NC(=O)CCC2CCCCC2)s1 | -2.53%
Cc1cc([N+](=O)[O-])c(N2CCC[C@@H]2C(=O)O)c([N+](=O)[O-])c1 | 11.4%

SMILES | inhibition
COc1ccc(Br)cc1C(=O)NC(=S)Nc1cc(-c2nc3ccccc3[nH]2)ccc1C | 43.3% (active)
Oc1ccc2ccccc2c1N=Nc1nccs1 | 55.3% (active)
CCCCOC(=O)CNc1nnc(SCC(=O)OCC)[nH]c1=O | 38.4% (active)
O=C(CSc1ccsc1[N+](=O)[O-])N1CCCCC1 | -4.37%
CC(=O)N(c1ccc2oc(=O)sc2c1)S(=O)(=O)c1ccc(C)cc1 | 41.1% (active)
Cc1sc2ncn(CC(=O)NCCCC(=O)NCc3ccc(F)cc3)c(=O)c2c1C | -10.9%
Cc1ccc(NC(=S)Nc2ccc(F)cc2)cc1 | 37.8% (active)
CC(=O)Nc1cc(-c2ccccc2N(C)C)cn2c(-c3ccc(F)c(Cl)c3)cnc12 | 48.4% (active)
O=C(NCCC1CCCCN1S(=O)(=O)c1ccccc1)C(=O)NCC1CCCO1 (centres undefined) | 1.52%
COCCNC(=O)CSc1nc(N)c(NC(=O)c2ccco2)c(=O)[nH]1 | -1%
Cc1nc([N+](=O)[O-])nn1C12CC3CC(CC(Br)(C3)C1)C2 | 39.5% (active)
CC1=C(C(=O)Nc2ccc(Cl)cc2)C(c2ccco2)NC(=O)N1 (centres undefined) | -4.08%
CCC(=O)N1CCC(C)(C(=O)Nc2cc(OC)c(OC)c(OC)c2)C1 (centres undefined) | 4.71%
CCN(CC(=O)Nc1ccc(NC(C)=O)cc1)C(=O)CSC(=S)N1CCCC1 | 5.05%
COc1cc2c(cc1NC(=O)COC(=O)/C=C/c1ccccc1)oc1ccccc12 | 11%
CCCSc1nc2c(c(=O)n(C)c(=O)n2C)n1Cc1ccc(C)cc1 | -1.85%
COc1ccc(-c2cc(C3CCN(c4ncccc4[N+](=O)[O-])CC3)[nH]n2)cc1 | 6.76%
Cc1cc2cc(CNC(=O)c3cccs3)ccc2[nH]1 | 38%
CC(=O)Oc1ccc(N(C(C)=O)S(=O)(=O)c2ccc3ccccc3c2)cc1Br | -22.5%
